SMILES strings stand for the structures. Activity calls are given as the source filed them. Cut-off read from the data, not from the text of the source, unless noted: active = inhibition above about 28%; inactive = the rest.

Nuclear receptor subfamily 5 group A member 2 (Homo sapiens), sequence (O00482 whole entry, looked up): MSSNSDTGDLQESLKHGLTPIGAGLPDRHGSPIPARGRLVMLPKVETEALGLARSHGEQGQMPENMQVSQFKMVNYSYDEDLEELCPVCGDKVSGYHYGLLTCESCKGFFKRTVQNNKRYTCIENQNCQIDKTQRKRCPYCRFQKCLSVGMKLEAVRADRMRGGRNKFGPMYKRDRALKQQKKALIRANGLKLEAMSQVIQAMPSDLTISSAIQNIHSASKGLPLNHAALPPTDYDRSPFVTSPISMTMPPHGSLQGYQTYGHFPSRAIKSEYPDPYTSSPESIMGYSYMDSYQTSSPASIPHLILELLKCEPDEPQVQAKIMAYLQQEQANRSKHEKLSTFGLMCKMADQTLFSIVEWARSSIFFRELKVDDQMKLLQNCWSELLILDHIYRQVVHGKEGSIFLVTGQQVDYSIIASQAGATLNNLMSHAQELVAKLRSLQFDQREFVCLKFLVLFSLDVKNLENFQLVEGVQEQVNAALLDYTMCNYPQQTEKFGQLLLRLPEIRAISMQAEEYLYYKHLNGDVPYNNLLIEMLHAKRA

System in one assay: not listed separately
Description: StAR promoter reporter inhibitors, counter-screen for LRH-1 inverse agonist project, cell-based, luminescence, high throughput (AID 651611). The following applies: StAR promoter luciferase reporter counterscreen, at 3.6 µM, stronger effect = higher value.
In the case of `COc1ccc2c(c1)c[n+](C)c1c3cc(OC)c(OC)cc3ccc21`, the inhibition (as a rule, the relative decrease from the control value, in per cent) was 12.1% (inactive).
Same read-out and setting: to `Oc1cccc(Nc2nc(N3CCOCC3)nc(N3CCOCC3)n2)c1` belongs 24.7% (inactive); to `O=[N+]([O-])c1ccc(COc2cccc(CNc3ccc(Br)cc3)c2)cc1`, 3.67% (inactive).
For `c1ccc(-c2nc(NCc3cccnc3)c3oc4ccccc4c3n2)cc1`, the inhibition is 19.2% (inactive).
On the same count and under the same terms, under `C/C(CC1CC(C)(C)OC1=O)=N/Nc1nc(-c2ccccc2)cs1` (stereo not given) stands -5.65% (inactive).
On to `Cc1onc(-c2c(F)cccc2Cl)c1C(=O)c1ccc(F)cc1`, for which the inhibition was 2% (inactive).
As for `COCCn1c(SCC(=O)Nc2ccc(NC(C)=O)cc2)nc2ccccc2c1=O`, the inhibition was 17% (inactive).
On the same count and under the same terms, under `Cc1ccc(SCC(=O)Nc2ccc(N3CCOCC3)cc2)cc1C` stands -0.13% (inactive).
Still for that read-out and setting: under `Cc1cnc(NC(=O)CCCc2nc3ccccc3s2)s1` stands 45.5% (active); under `Cc1csc(=O)n1CCC(=O)OCC(=O)Nc1ccc(N2CCOCC2)cc1`, -7.54% (inactive).
With `COc1ccc(N2CCN(C(=O)C3CCC(Cn4c(=S)[nH]c5ccccc5c4=O)CC3)CC2)cc1` (stereo not given), the inhibition was 9.08% (inactive).
For the compound `Cc1c(Cl)cccc1NC(=O)CS(=O)(=O)c1ccccc1`, the inhibition is 13.4% (inactive).
For `COc1ccc(CNC(=O)O[C@@H]2C[C@H]3C(=O)N(c4ccccc4)C(=O)[C@H]3[C@@]3(CN(S(=O)(=O)c4ccc(C)cc4)C[C@H]3C)[C@@H]2O)cc1OC`, the inhibition was 9.47% (inactive).
For the compound `O=C(CN1CCN(c2ccc([N+](=O)[O-])cc2)CC1)c1ccccc1`, the inhibition is 6.83% (inactive).
As to `O=[N+]([O-])c1cnccc1Nc1ccccc1`, the inhibition is 7.45% (inactive).
Take `CCCn1c(NC(=O)c2ccc([N+](=O)[O-])o2)nc2ccccc21`: the inhibition was 18.9% (inactive).
Consider `Cc1ccc(C)c(NC(=O)CSc2nc3[nH]ncc3c(=O)[nH]2)c1`, for which the inhibition is 6.04% (inactive).
With `COc1ccc(CCNC(=O)CN2C(=O)C3(OCCCO3)c3ccccc32)cc1OC`, the inhibition was 11.2% (inactive).
Still for that read-out and setting: to `COc1ccc(C(=O)N/N=C(\c2ccccc2)c2ccccn2)cc1` belongs 76.4% (active); to `CSc1ccc(CNc2cccc3ccccc23)cc1`, 3.79% (inactive); to `O=C(COC(=O)c1ccccn1)Nc1cccnc1Cl`, 3.58% (inactive).
Same read-out and setting: to `CC1CCC2(CC1)NC(=O)N(CC(=O)Nc1ccc3c(c1)OCCCO3)C2=O` (stereo not given) belongs 10.5% (inactive); to `O=C(O)/C=C/C(=O)Nc1ccccc1SC(F)(F)C(F)(F)C(F)(F)F`, 20.1% (inactive).
Still for that read-out and setting: under `CC1(C(=O)NCc2ccco2)Cc2c(-c3cccc(C(N)=O)c3)ccnc2O1` (stereo not given) stands 49.6% (active); under `O=C(CSc1nc2[nH]ncc2c(=O)n1-c1ccccc1)c1ccc2c(c1)OCCO2`, 0.39% (inactive); under `CCCc1cc(=O)oc2c(C)c(OCC(=O)NC3CC(C)(C)NC(C)(C)C3)ccc12`, 6.86% (inactive).
Regarding `CC(=O)c1ccsc1-c1c(C)cc2oc(=O)cc(-c3ccccc3)c2c1C`, the inhibition is 8.02% (inactive).
Regarding `Cc1ccc(C)c(NC(=O)CSc2nnc(-c3n[nH]c4ccccc34)o2)c1`, the inhibition was 10.3% (inactive).
Same read-out and setting: to `CC(=O)Nc1ccc(NC(=O)CSc2nnc(NC(=O)C3CC3)s2)cc1` belongs 1.23% (inactive); to `CC(=O)ON=C1C=CC(=C(C#N)c2ccccc2)C=C1`, 50.8% (active).
For the compound `CCOCC(=O)Nc1cccc(C(=O)OCC)c1`, the inhibition was -6.06% (inactive).
On the same count and under the same terms, under `CC1SC(C)C(=O)N(CC(=O)Nc2ccc3c(c2)OCO3)C1=O` (stereo not given) stands 8.81% (inactive); under `COc1ccccc1Oc1nnnn1-c1ccc(C(N)=O)cc1`, 15.4% (inactive); under `COCCn1c(SCC(=O)Nc2ccc(C(N)=O)cc2)nc2c([nH]c3ccccc32)c1=O`, 24.6% (inactive).
Consider `COc1ccc(O)c(/C=N/Nc2nc(Nc3ccccc3)nc(-n3nc(C)cc3C)n2)c1`, for which the inhibition is 21.3% (inactive).
Turning to `O=C(NCc1cccnc1)c1ccc(NC(=O)c2ccc(Br)cc2)cc1`, the inhibition is 70.9% (active).
On the same count and under the same terms, under `O=C(CSc1ncccc1-c1nc2ccccc2[nH]1)Nc1ccc2c(c1)OCCO2` stands -8.79% (inactive).
The same measure, in the same setting: under `Cc1ccc(NC(=O)CN2CCC(NC(=O)C3CCCCC3)CC2)c(Br)c1` stands 11.8% (inactive); under `Cc1cc(C(=O)NC2CCCc3c2cnn3-c2cccc(C)c2C)n(C)n1` (stereo not given), 33.4% (active).
Consider `Cc1cc(C)c(SCCc2ccncc2)c(C)c1`, for which the inhibition was 5.23% (inactive).

A further assay concerns the target Nuclear receptor subfamily 5 group A member 2 (Homo sapiens) (UniProt O00482). Description: NR5A2 activity suppression in reporter cells – cell-based, luminescence, confirmation (AID 651613; in the data active = inhibition above about 42%;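 note: HEK293T cells co-transfected with LRH-1 and StAR promoter luciferase reporter; 0% = vehicle wells and 100% = parental cells lacking receptor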). The following applies: cell-based LRH-1 luciferase reporter, inverse agonism; at 3.6 µM; stronger effect = higher value. For orientation: Reporter assays use an easily measured gene product as a stand-in for the process of interest.
`COc1ccc2c(c1)c[n+](C)c1c3cc(OC)c(OC)cc3ccc21`: the inhibition was 58.3% (active).
As for `Oc1cccc(Nc2nc(N3CCOCC3)nc(N3CCOCC3)n2)c1`, the inhibition is 45% (active).
Consider `O=[N+]([O-])c1ccc(COc2cccc(CNc3ccc(Br)cc3)c2)cc1`, for which the inhibition was 48.8% (active).
Regarding `c1ccc(-c2nc(NCc3cccnc3)c3oc4ccccc4c3n2)cc1`, the inhibition was 62.4% (active).
Still for that read-out and setting: to `C/C(CC1CC(C)(C)OC1=O)=N/Nc1nc(-c2ccccc2)cs1` (stereo not given) belongs 47.3% (active); to `Cc1onc(-c2c(F)cccc2Cl)c1C(=O)c1ccc(F)cc1`, 46.1% (active); to `COCCn1c(SCC(=O)Nc2ccc(NC(C)=O)cc2)nc2ccccc2c1=O`, 57.9% (active).
The same measure, in the same setting: under `Cc1ccc(SCC(=O)Nc2ccc(N3CCOCC3)cc2)cc1C` stands 51.6% (active); under `Cc1cnc(NC(=O)CCCc2nc3ccccc3s2)s1`, 73.1% (active).
On the same count and under the same terms, to `Cc1csc(=O)n1CCC(=O)OCC(=O)Nc1ccc(N2CCOCC2)cc1` belongs 54.1% (active); to `COc1ccc(N2CCN(C(=O)C3CCC(Cn4c(=S)[nH]c5ccccc5c4=O)CC3)CC2)cc1` (stereo not given), 36.1% (inactive); to `Cc1c(Cl)cccc1NC(=O)CS(=O)(=O)c1ccccc1`, 55.1% (active).
As for `COc1ccc(CNC(=O)O[C@@H]2C[C@H]3C(=O)N(c4ccccc4)C(=O)[C@H]3[C@@]3(CN(S(=O)(=O)c4ccc(C)cc4)C[C@H]3C)[C@@H]2O)cc1OC`, the inhibition was 18.4% (inactive).
Same read-out and setting: to `O=C(CN1CCN(c2ccc([N+](=O)[O-])cc2)CC1)c1ccccc1` belongs 60.3% (active).
Same read-out and setting: under `O=[N+]([O-])c1cnccc1Nc1ccccc1` stands 62% (active); under `CCCn1c(NC(=O)c2ccc([N+](=O)[O-])o2)nc2ccccc21`, 51.3% (active); under `Cc1ccc(C)c(NC(=O)CSc2nc3[nH]ncc3c(=O)[nH]2)c1`, 58.1% (active).
Consider `COc1ccc(CCNC(=O)CN2C(=O)C3(OCCCO3)c3ccccc32)cc1OC`, for which the inhibition was 45.7% (active).
As to `COc1ccc(C(=O)N/N=C(\c2ccccc2)c2ccccn2)cc1`, the inhibition is 80.3% (active).
As to `CSc1ccc(CNc2cccc3ccccc23)cc1`, the inhibition was 35.3% (inactive).
As to `O=C(COC(=O)c1ccccn1)Nc1cccnc1Cl`, the inhibition is 40.5% (inactive).
The same measure, in the same setting: under `CC1CCC2(CC1)NC(=O)N(CC(=O)Nc1ccc3c(c1)OCCCO3)C2=O` (stereo not given) stands 46.8% (active); under `O=C(O)/C=C/C(=O)Nc1ccccc1SC(F)(F)C(F)(F)C(F)(F)F`, 54.8% (active); under `CC1(C(=O)NCc2ccco2)Cc2c(-c3cccc(C(N)=O)c3)ccnc2O1` (stereo not given), 57.9% (active).
The same measure, in the same setting: under `O=C(CSc1nc2[nH]ncc2c(=O)n1-c1ccccc1)c1ccc2c(c1)OCCO2` stands 38.2% (inactive).
With `CCCc1cc(=O)oc2c(C)c(OCC(=O)NC3CC(C)(C)NC(C)(C)C3)ccc12`, the inhibition is 53% (active).
On the same count and under the same terms, to `CC(=O)c1ccsc1-c1c(C)cc2oc(=O)cc(-c3ccccc3)c2c1C` belongs 64.7% (active).
Turning to `Cc1ccc(C)c(NC(=O)CSc2nnc(-c3n[nH]c4ccccc34)o2)c1`, the inhibition is 58.9% (active).
On the same count and under the same terms, to `CC(=O)Nc1ccc(NC(=O)CSc2nnc(NC(=O)C3CC3)s2)cc1` belongs 49.6% (active); to `CC(=O)ON=C1C=CC(=C(C#N)c2ccccc2)C=C1`, 79% (active); to `CCOCC(=O)Nc1cccc(C(=O)OCC)c1`, 36.9% (inactive).
For the compound `CC1SC(C)C(=O)N(CC(=O)Nc2ccc3c(c2)OCO3)C1=O` (stereo not given), the inhibition is 49.1% (active).
`COc1ccccc1Oc1nnnn1-c1ccc(C(N)=O)cc1`: the inhibition was 48% (active).
Same read-out and setting: to `COCCn1c(SCC(=O)Nc2ccc(C(N)=O)cc2)nc2c([nH]c3ccccc32)c1=O` belongs 64.9% (active); to `COc1ccc(O)c(/C=N/Nc2nc(Nc3ccccc3)nc(-n3nc(C)cc3C)n2)c1`, -28.7% (inactive).
Take `O=C(NCc1cccnc1)c1ccc(NC(=O)c2ccc(Br)cc2)cc1`: the inhibition was 75.9% (active).
`O=C(CSc1ncccc1-c1nc2ccccc2[nH]1)Nc1ccc2c(c1)OCCO2`: the inhibition is -2.1% (inactive).
The same measure, in the same setting: to `Cc1ccc(NC(=O)CN2CCC(NC(=O)C3CCCCC3)CC2)c(Br)c1` belongs 34% (inactive).
Same read-out and setting: to `Cc1cc(C(=O)NC2CCCc3c2cnn3-c2cccc(C)c2C)n(C)n1` (stereo not given) belongs 68.2% (active).
`Cc1cc(C)c(SCCc2ccncc2)c(C)c1`: the inhibition was 63.7% (active).

For the origin of these results see PubChem BioAssay.
